Measured values: PubChem BioAssay (NCATS)
Results filed as inconclusive are left out. A call without a number means that no potency is given here. Calls of active or inactive are those of the source. Unless noted, calls come from the whole dose curve; as a rule, active = well fitted curve in the direction sought with a large enough effect; inconclusive = small, poorly fitted or top-dose-only effect, or another doubt; inactive = no such curve, though single readings can be large; an effect the other way counts as inactive or inconclusive.

Legend:
[1] = qHTS assay for measurement of the activity of small molecule inhibitors on Zika virus induced Caspase-3 activity in human iPSC derived neural progenitor cells (hNPCs) (AID 1224857); note: nearly all actives have a fitted effect of over 65% in size
Method in brief: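 Human iPSC-derived neural progenitor cells pretreated 1 hr with compounds, then infected with Zika virus (2 FFU/cell) for 6 hours at 37 C. Caspase-3/7 measured by Caspase-Glo luminescence; % inhibition calculated from induction scaled to uninfected (0%) and infected (100%) wells.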

[2] = qHTS assay for measurement of the activity of small molecule inhibitors on Zika virus induced Caspase-3 activity in human astrocytoma cells (AID 1224859)
Method in brief: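 SNB-19 astrocytoma cells, 250/well, pretreated 1 h with compounds, then Zika virus at 2 FFU/cell for 6 h at 37 C; Caspase-Glo 3/7 luminescence after 30 min; percent inhibition normalised to uninfected and infected controls.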

[3] = qHTS Screen of the MIPE 4.0 Collection Against Ewings Sarcoma (RDES) (AID 1259252); note: nearly all actives have a fitted effect of over 35% in size; note: potency is the fitted concentration of half-maximal effect
Method in brief: (§1)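 After a 4 h attachment period in RPMI/5% FBS, cells were pin-dosed with test compounds; DMSO served as negative and 9.2 uM bortezomib (final) as positive control. Luminescent CellTiter-Glo signal at 48 h defined viability.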

[4] = qHTS Screen of the MIPE 4.0 Collection Against Ewings Sarcoma (TC71) (AID 1259253); note: nearly all actives have a fitted effect of over 40% in size; note: potency is the fitted concentration of half-maximal effect
Method in brief: as §1

[5] = qHTS Screen of the MIPE 4.0 Collection Against Ewings Sarcoma (EW8) (AID 1259255); note: nearly all actives have a fitted effect of over 35% in size; note: potency is the fitted concentration of half-maximal effect
Method in brief: as §1

[6] = qHTS Screen of the MIPE 4.0 Collection Against Ewings Sarcoma (TC32) (AID 1259256); note: nearly all actives have a fitted effect of over 45% in size; note: potency is the fitted concentration of half-maximal effect
Method in brief: as §1

[7] = P-glycoprotein substrates identified in KB-8-5-11 adenocarcinoma cell line, qHTS therapeutic library screen (AID 1346987); note: nearly all actives have a fitted effect of over 65% in size; note: potency is the fitted concentration of half-maximal effect
Method in brief: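 In this qHTS, P-gp-rich KB-8-5-11 cells received library compounds across a concentration range. Viability was quantified by luminescence after 72 h at 37 degree C.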

[8] = NS1 protein of Zika virus - qHTS assay to identify small molecule inhibitors in human HEK 293 cells (AID 1347053); note: nearly all actives have a fitted effect of over 55% in size; note: potency is the fitted concentration of half-maximal effect
Method in brief: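 Read-out is a two-antibody TR-FRET for ZIKV NS1, normalized between uninfected cells and infected cells. Compound added 1 h before MR766 infection at MOI 0.5; human HEK 293 cells incubated 24 h, 37 C.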

[9] = qHTS assay to identify small molecule inhibitors of chordoma cells - UCH-1 (AID 1259355); note: nearly all actives have a fitted effect of over 55% in size
Method in brief: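 800 cells/well, overnight attach; compounds pinned at 15 concs, then auranofin/camptothecin/doxorubicin/rubitecan/topotecan combo added; 48hr 37 C, 5% CO2; CellTiter-Glo, 30min RT, luminescence.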

[10] = qHTS assay to identify small molecule inhibitors of chordoma cells - UCH-2 (AID 1259356); note: series mostly up to about 46 µM
[11] = Natriuretic polypeptide receptor (hNpr1) antagonism - Pilot counterscreen GloSensor control cell line (AID 1347045; calls by dose curve; note: series mostly up to about 38 µM)
Method in brief: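 HEK293 cGMP-sensor cells; 2% GloSensor reagent 2 h RT; LOPAC compounds in 1:5 titrations 30-50 min; 50 uM SNP 20 min; luminescence pre-read and post-read.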

[12] = target: Atrial natriuretic peptide receptor 2 (Homo sapiens) (UniProt P20594); assay: Natriuretic polypeptide receptor (hNpr2) antagonism - Pilot subtype selectivity assay (AID 1347050; calls by dose curve)
Method in brief: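 Antagonist mode: compounds (LOPAC1280, seven 1:5 dilutions) added 30 min before 1 nM hNppC stimulation of hNpr2-HEK293 cGMP-sensor cells; luminescence read before and 20 min after agonist at ambient temperature.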

[13] = P-glycoprotein substrates identified in KB-3-1 adenocarcinoma cell line, qHTS therapeutic library screen (AID 1346986); note: nearly all actives have a fitted effect of over 60% in size
Method in brief: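 Dose-response cytotoxicity, KB-3-1 vs P-gp-high KB-8-5-11, no colchicine in assay medium. Read: CellTiter-Glo at 72 h.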

Sequence of Atrial natriuretic peptide receptor 2 (Homo sapiens) (P20594 whole entry, looked up): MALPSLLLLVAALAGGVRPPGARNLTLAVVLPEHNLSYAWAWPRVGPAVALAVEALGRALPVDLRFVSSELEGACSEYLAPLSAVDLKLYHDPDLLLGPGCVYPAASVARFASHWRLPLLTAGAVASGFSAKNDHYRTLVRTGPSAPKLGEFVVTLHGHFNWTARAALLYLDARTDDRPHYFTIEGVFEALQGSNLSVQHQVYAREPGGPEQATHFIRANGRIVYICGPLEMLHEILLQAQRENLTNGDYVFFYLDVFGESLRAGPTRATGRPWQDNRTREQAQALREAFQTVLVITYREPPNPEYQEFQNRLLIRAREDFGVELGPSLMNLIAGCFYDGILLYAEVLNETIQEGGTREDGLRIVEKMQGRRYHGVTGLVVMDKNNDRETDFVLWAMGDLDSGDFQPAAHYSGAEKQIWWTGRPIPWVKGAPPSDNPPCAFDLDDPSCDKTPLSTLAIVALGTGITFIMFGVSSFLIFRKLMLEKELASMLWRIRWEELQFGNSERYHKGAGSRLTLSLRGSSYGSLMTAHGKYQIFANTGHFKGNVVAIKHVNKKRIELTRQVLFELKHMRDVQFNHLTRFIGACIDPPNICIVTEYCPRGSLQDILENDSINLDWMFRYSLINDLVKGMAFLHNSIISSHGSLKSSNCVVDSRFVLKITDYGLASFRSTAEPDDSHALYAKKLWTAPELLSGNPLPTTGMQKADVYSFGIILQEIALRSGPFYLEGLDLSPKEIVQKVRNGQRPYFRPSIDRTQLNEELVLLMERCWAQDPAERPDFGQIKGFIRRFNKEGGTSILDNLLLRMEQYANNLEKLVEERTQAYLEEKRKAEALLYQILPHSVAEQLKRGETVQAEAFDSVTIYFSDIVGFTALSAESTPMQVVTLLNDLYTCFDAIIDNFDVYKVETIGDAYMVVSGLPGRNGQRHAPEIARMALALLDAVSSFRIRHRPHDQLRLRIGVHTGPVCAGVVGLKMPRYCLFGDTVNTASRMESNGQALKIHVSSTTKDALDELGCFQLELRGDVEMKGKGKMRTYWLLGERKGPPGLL

Row | SMILES | Potency [1] | Potency [2] | Potency [3] | Potency [4] | Potency [5] | Potency [6] | Potency [7] | Potency [8] | Potency [9] | Potency [10] | Potency [11] | Potency [12] | Potency [13]
1 | CC[C@@H]1C(=O)OC[C@@H]1Cc1cncn1C | inactive |  |  |  |  |  |  |  |  |  |  |  | 
2 | CC(C)[C@]12O[C@@H]1[C@@H]1O[C@]13[C@]1(O[C@H]1C[C@@H]1C4=C(CC[C@@]13C)C(=O)OC4)[C@H]2O | inactive | inactive | inactive | inactive | inactive | inactive | 0.001 µM (active) |  |  |  |  |  | 
3 | CC(C)(O)C=CC(=O)[C@](C)(O)[C@H]1[C@H](O)C[C@]2(C)[C@@H]3CC=C4[C@@H](C=C(O)C(=O)C4(C)C)[C@]3(C)C(=O)C[C@@]12C | inactive | inactive | 0.59 µM (active) | 0.209 µM (active) | 0.118 µM (active) | 0.0418 µM (active) | 0.118 µM (active) | 3.32 µM (active) |  |  |  |  | 
4 | CN(C)[C@@H]1C(=O)C(C(N)=O)=C(O)[C@@]2(O)C(=O)C3=C(O)c4c(O)cccc4[C@@](C)(O)[C@H]3[C@H](O)[C@@H]12 | inactive | inactive | inactive | inactive | inactive | inactive | inactive | inactive | inactive | inactive |  |  | 
5 | CC1=C(O)C(=O)C=C2C1=CC=C1[C@@]2(C)CC[C@@]2(C)[C@@H]3C[C@](C)(C(=O)O)CC[C@]3(C)CC[C@]12C | inactive | inactive | 1.32 µM (active) | 1.18 µM (active) | 0.935 µM (active) | 0.833 µM (active) | 2.96 µM (active) | 2.96 µM (active) |  |  |  |  | 
6 | Clc1ccccc1C(c1ccccc1)(c1ccccc1)n1cccn1 | inactive | inactive | 1.05 µM (active) | 1.05 µM (active) | 1.05 µM (active) | 0.935 µM (active) | inactive |  |  |  |  |  | 
7 | COC(=O)[C@@H](N)CCCN=C(N)N[N+](=O)[O-] | inactive | inactive | inactive | inactive | inactive | inactive | inactive | inactive |  |  | inactive | inactive | 
8 | CC1=NN=C(c2ccc(N)cc2)c2cc3c(cc2C1)OCO3 | inactive | inactive | inactive | inactive | inactive | inactive | inactive | inactive |  |  | inactive | inactive | inactive
9 | O=c1[nH]c2ccc(Cl)cc2c(N[C@@H]2CN3CCC2CC3)c1-c1nc2ccccc2[nH]1 | inactive | inactive | 1.66 µM (active) | 0.0418 µM (active) | 0.0743 µM (active) | 0.0833 µM (active) | 1.66 µM (active) | 0.0526 µM (active) |  |  |  |  | 
10 | CC(=Cc1csc(C)n1)[C@@H]1C[C@H]2O[C@]2(C)CCC[C@H](C)[C@@H](O)[C@@H](C)C(=O)C(C)(C)[C@@H](O)CC(=O)O1 | inactive | inactive | inactive | inactive | inactive | inactive | 0.001 µM (active) |  |  |  |  |  | 
11 | C[C@@H]1CC[C@@]2(OC1)O[C@H]1C[C@H]3[C@@H]4CC=C5C[C@@H](O[C@@H]6O[C@H](CO)[C@@H](O[C@@H]7O[C@@H](C)[C@H](O)[C@@H](O)[C@@H]7O)[C@H](O)[C@@H]6O[C@@H]6O[C@@H](C)[C@H](O)[C@@H](O)[C@@H]6O)CC[C@]5(C)[C@@H]4CC[C@]3(C)[C@@H]1[C@H]2C | inactive | inactive | 4.18 µM (active) | 3.72 µM (active) | 3.72 µM (active) | 3.72 µM (active) | 18.7 µM (active) | 3.72 µM (active) |  |  |  |  | 
12 | CC(C)(C)C(O)C(Oc1ccc(Cl)cc1)n1cncn1 (centres undefined) | inactive | inactive |  |  |  |  |  |  |  |  |  |  | 
13 | C[C@]12Cc3cn[nH]c3C[C@@H]1CC[C@@H]1[C@H]2CC[C@@]2(C)[C@H]1CC[C@]2(C)O | inactive | inactive | 2.96 µM (active) | 2.96 µM (active) | 2.96 µM (active) | 3.32 µM (active) | inactive | inactive |  |  |  |  | 
14 | COC[C@H]1OC(=O)c2coc3c2[C@@]1(C)C1=C(C3=O)[C@@H]2CC[C@H](O)[C@@]2(C)C[C@@H]1OC(C)=O | inactive | inactive | 5.9 µM (active) | 13.2 µM (active) | 6.62 µM (active) | 2.09 µM (active) |  |  |  |  |  |  | 
15 | CC[C@@H]1[C@@H](C)O[C@@](O)([C@@H](C)[C@H](O)[C@H](C)[C@H]2OC(=O)C=CC=C[C@@H](C)[C@@H]([C@@H](C)[C@@H](O)[C@H](C)[C@@]3(O)C[C@H](O[C@H]4C[C@H](O)[C@H](O)[C@H](C)O4)[C@H](CC)[C@@H](C)O3)OC(=O)C=CC=C[C@@H]2C)C[C@H]1O[C@H]1C[C@H](O)[C@H](O)[C@H](C)O1 | inactive | inactive | 0.662 µM (active) | 0.59 µM (active) | 0.59 µM (active) | 0.662 µM (active) | 3.32 µM (active) | 1.05 µM (active) |  |  |  |  | 
16 | Clc1ccc(C(c2ccc(Cl)cc2)n2cc[n+](CC(OCc3ccc(Cl)cc3Cl)c3ccc(Cl)cc3Cl)c2)cc1 (centres undefined) | inactive |  |  |  |  |  |  |  |  |  |  |  | 
17 | CC(C)[C@H]1CN[C@H](C(=O)O)[C@H]1CC(=O)O | inactive |  |  |  |  |  |  |  |  |  |  |  | 
18 | COc1ccc2c(c1)[C@]13CCCCC1C(C2)N(C)CC3 (some centres undefined) | inactive | inactive | inactive | inactive | inactive | inactive | inactive | inactive |  |  |  |  | 
19 | CCNC(=O)CC1N=C(c2ccc(Cl)cc2)c2cc(OC)ccc2-n2c(C)nnc21 (centres undefined) | inactive | inactive |  | 16.6 µM (active) | 20.9 µM (active) | 16.6 µM (active) | inactive | inactive |  |  |  |  | inactive
20 | COc1ccc(CC2NCCc3cc(OC)c(OC)cc32)cc1OC (centres undefined) | inactive | inactive | 23.5 µM (active) |  | inactive | inactive | inactive | inactive |  |  |  |  | 
